This note sets out measurements from PubChem BioAssay (NCI).

This is part of a sample that, as a whole, favours compounds with a hit. Of some 79,000 tested, about 15% had one in any assay. Unmarked numbers belong to inactive results. Calls of active or inactive are those of the source. No stated cut-off is given here; in the data, active means growth inhibition above about 70%; inactive means the rest.

The nature of one experiment: NCI Yeast Anticancer Drug Screen. Data for the bub3 strain (AID 167). As to conditions: S. cerevisiae bub3 mutant strain, at 50.0 µM, active compounds read high. The essentials:
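In this screen, a yeast mutant lacking normal mitotic checkpoint function is challenged with compound. Relative growth versus vehicle gives the inhibition value.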
In the case of `N#C/C(=C\c1ccco1)C(=O)Nc1ccc(Br)cc1`, the growth inhibition was 9.1%.
Turning to `O=[N+]([O-])c1ccc(SCN(CSc2ccc([N+](=O)[O-])cc2)Cc2ccccc2)cc1`, the growth inhibition is 4.65%.
For `CN(C)CCC(O)(c1ccccc1)C(O)(CCN(C)C)c1ccccc1` (stereo not given), the growth inhibition was -13.8%.
With `CCCCCCCCOC(=O)c1cc([N+](=O)[O-])c(Sc2ncnc3nc[nH]c23)c([N+](=O)[O-])c1`, the growth inhibition is 16.1%.
Turning to `CC(=O)NC(Cc1ccc(C)cc1)C(=O)O` (stereo not given), the growth inhibition is -3.05%.
Regarding `Nc1cccc(SC2CC(=O)N(c3ccc4c(c3)OCO4)C2=O)c1` (stereo not given), the growth inhibition was 91.7% (active).
In the case of `N#Cc1c2c(n3c1[nH]c(=O)c1ccccc13)CCCC2`, the growth inhibition was -2.8%.
As for `Cc1nc2c(=O)n3c4c(cccc4c2o1)CCC3`, the growth inhibition was 14.5%.
Still for that read-out and setting: next, `O=C1c2cc(Cl)ccc2-n2c(noc2=O)C2CSCN12` (stereo not given): -18.3%; `O=C1CC2[C@@H](N3CCCC3)CCC(N1Cc1ccccc1)C2(O)O` (stereo not given in full): -19.8%; `CC(=O)OCCCC(=O)Nc1cc([N+](=O)[O-])ccc1OCc1ccccc1`: 5.7%.
Take `Cc1ccc(NC(=O)C(=O)C(C(=O)c2ccc3ccccc3c2)C2OC(=O)c3ccccc32)c(C)c1` (stereo not given): the growth inhibition is 34.9%.
For `[O-][n+]1c2ccccc2[n+]([O-])c2cc(O)ccc21`, the growth inhibition is 17.1%.
Regarding `Cc1cccc(NC(=O)c2ccc(Cl)cc2Cl)n1` (tested in a mixture with another compound), the growth inhibition was 4.05%.
As to `COC(=O)c1cc([O-])c2sc(C)c(C)[n+]2n1`, the growth inhibition was -4.05%.
Turning to `COc1nc(NC2OCC(O)C(O)C2O)c(Br)c(=O)n1C` (stereo not given), the growth inhibition is 17.5%.
`C=CCN1C(=O)c2ccccc2S1(=O)=O`: the growth inhibition was -3.15%.
Take `CCOC(=O)NCc1ccccc1`: the growth inhibition is -6.35%.
Still for that read-out and setting: next, `CCOc1cc(/C=C2\N=C(c3ccccc3)OC2=O)ccc1O`: -12.8%; `c1ccc(C2=NOC3C4CCC(C4)C23)cc1` (stereo not given): -8.85%; `OCC1C=Cc2ccccc21` (stereo not given): 14.5%.
On the same count and under the same terms, next, `CCCCCCCCCCNC(=O)C(OC(C)=O)C(OC(C)=O)C(OC(C)=O)C(COC(C)=O)OC(C)=O` (stereo not given): 10.2%.
Consider `NC1=NC(c2ccccc2)C2=C(N1)C(=O)N(Cc1ccccc1)C2` (stereo not given), for which the growth inhibition was -16.8%.
Regarding `O=C(O)c1cccc(Cl)c1-c1c(Cl)cccc1C(=O)O`, the growth inhibition was 17.3%.
Take `N#C/C(=C/N1CCNC1=S)C(N)=O`: the growth inhibition is -2.8%.
As for `N#CC1=CNc2ccccc2N=C1N`, the growth inhibition was 28.2%.
On the same count and under the same terms, the same measure for `CCCCC(O)(CCCC)C(C)(C)C`: -0.2%; for `O=C1C(Cl)N(c2ccccc2[N+](=O)[O-])C1c1c[nH]c2ccccc12` (stereo not given): -26.2%; for `COc1ccc2cc(C(=O)CCC(=O)O)ccc2c1`: -38.5%.
For the compound `O=Cc1cccc2c([N+](=O)[O-])cccc12`, the growth inhibition was -1.9%.
With `Nc1cc(S(=O)(=O)O)cc2cccc(S(=O)(=O)O)c12`, the growth inhibition is 25.2%.
For the compound `O=C(CCCCC(=O)NC1c2ccccc2Oc2ccccc21)NC1c2ccccc2Oc2ccccc21`, the growth inhibition was 9.25%.
For the compound `NCC1CCC(C(=O)O)CC1` (stereo not given), the growth inhibition is -24.9%.
Take `COC(C)C(NC=O)C(=O)O` (stereo not given): the growth inhibition is 9.95%.
For `C/C(O)=C(\N=Nc1ccccc1)C(N)=O`, the growth inhibition is -0.8%.
Consider `Cc1cc2c(cc1C)OC(=O)CC2`, for which the growth inhibition was 7.45%.
Consider `CNCCS(=O)(=O)O`, for which the growth inhibition is 13.6%.
Regarding `Cc1c(-c2ccccc2)c2ccccc2c2ccccc12`, the growth inhibition was 2.2%.
On the same count and under the same terms, next, `COc1cccc(CCN(CCOC(N)=O)CCOC(N)=O)c1OC`: -4.85%; `COc1cc(C)c2cccc(C)c2n1`: -8.8%.

A short description of the next experiment: NCI Yeast Anticancer Drug Screen. Data for the mlh1 rad18 strain (AID 175). The note with it: S. cerevisiae mlh1 rad18 strain growth inhibition; at 50.0 µM; active compounds read high. The essentials: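 Steps: expose repair-defective yeast to compound; measure growth; express inhibition against vehicle-treated controls.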
Turning to `N#C/C(=C\c1ccco1)C(=O)Nc1ccc(Br)cc1`, the growth inhibition is 23.8%.
As to `O=[N+]([O-])c1ccc(SCN(CSc2ccc([N+](=O)[O-])cc2)Cc2ccccc2)cc1`, the growth inhibition is -7%.
With `CN(C)CCC(O)(c1ccccc1)C(O)(CCN(C)C)c1ccccc1` (stereo not given), the growth inhibition is -16.4%.
As to `CCCCCCCCOC(=O)c1cc([N+](=O)[O-])c(Sc2ncnc3nc[nH]c23)c([N+](=O)[O-])c1`, the growth inhibition was 24.2%.
The same measure, in the same setting: the same measure for `CC(=O)NC(Cc1ccc(C)cc1)C(=O)O` (stereo not given): 1.7%.
Consider `Nc1cccc(SC2CC(=O)N(c3ccc4c(c3)OCO4)C2=O)c1` (stereo not given), for which the growth inhibition was 85.3% (active).
Turning to `N#Cc1c2c(n3c1[nH]c(=O)c1ccccc13)CCCC2`, the growth inhibition was 10.8%.
With `Cc1nc2c(=O)n3c4c(cccc4c2o1)CCC3`, the growth inhibition is -48.4%.
As for `O=C1c2cc(Cl)ccc2-n2c(noc2=O)C2CSCN12` (stereo not given), the growth inhibition was 11.6%.
Consider `O=C1CC2[C@@H](N3CCCC3)CCC(N1Cc1ccccc1)C2(O)O` (stereo not given in full), for which the growth inhibition was 3.25%.
Same read-out and setting: next, `CC(=O)OCCCC(=O)Nc1cc([N+](=O)[O-])ccc1OCc1ccccc1`: 8.45%; `Cc1ccc(NC(=O)C(=O)C(C(=O)c2ccc3ccccc3c2)C2OC(=O)c3ccccc32)c(C)c1` (stereo not given): 62.2%.
Consider `[O-][n+]1c2ccccc2[n+]([O-])c2cc(O)ccc21`, for which the growth inhibition was 50.8%.
Same read-out and setting: the same measure for `Cc1cccc(NC(=O)c2ccc(Cl)cc2Cl)n1` (tested in a mixture with another compound): 20.9%.
As to `COC(=O)c1cc([O-])c2sc(C)c(C)[n+]2n1`, the growth inhibition was 2.55%.
As to `COc1nc(NC2OCC(O)C(O)C2O)c(Br)c(=O)n1C` (stereo not given), the growth inhibition is 13%.
The same measure, in the same setting: the same measure for `C=CCN1C(=O)c2ccccc2S1(=O)=O`: 3.55%; for `CCOC(=O)NCc1ccccc1`: 20.1%; for `CCOc1cc(/C=C2\N=C(c3ccccc3)OC2=O)ccc1O`: -2.75%.
For `c1ccc(C2=NOC3C4CCC(C4)C23)cc1` (stereo not given), the growth inhibition is -20.1%.
The same measure, in the same setting: the same measure for `OCC1C=Cc2ccccc21` (stereo not given): -2.4%; for `CCCCCCCCCCNC(=O)C(OC(C)=O)C(OC(C)=O)C(OC(C)=O)C(COC(C)=O)OC(C)=O` (stereo not given): 40.4%; for `NC1=NC(c2ccccc2)C2=C(N1)C(=O)N(Cc1ccccc1)C2` (stereo not given): 3.15%.
On to `O=C(O)c1cccc(Cl)c1-c1c(Cl)cccc1C(=O)O`, for which the growth inhibition was -8.45%.
With `N#C/C(=C/N1CCNC1=S)C(N)=O`, the growth inhibition is 12.4%.
Regarding `N#CC1=CNc2ccccc2N=C1N`, the growth inhibition was 24.1%.
As to `CCCCC(O)(CCCC)C(C)(C)C`, the growth inhibition is 9.3%.
On the same count and under the same terms, the same measure for `O=C1C(Cl)N(c2ccccc2[N+](=O)[O-])C1c1c[nH]c2ccccc12` (stereo not given): -31.7%; for `COc1ccc2cc(C(=O)CCC(=O)O)ccc2c1`: 0.25%; for `O=Cc1cccc2c([N+](=O)[O-])cccc12`: 49.5%.
On to `Nc1cc(S(=O)(=O)O)cc2cccc(S(=O)(=O)O)c12`, for which the growth inhibition is 30.8%.
Take `O=C(CCCCC(=O)NC1c2ccccc2Oc2ccccc21)NC1c2ccccc2Oc2ccccc21`: the growth inhibition was 31.4%.
For the compound `NCC1CCC(C(=O)O)CC1` (stereo not given), the growth inhibition was -21.6%.
Consider `COC(C)C(NC=O)C(=O)O` (stereo not given), for which the growth inhibition was 1.9%.
For `C/C(O)=C(\N=Nc1ccccc1)C(N)=O`, the growth inhibition is -3.45%.
With `Cc1cc2c(cc1C)OC(=O)CC2`, the growth inhibition was 3.65%.
Take `CNCCS(=O)(=O)O`: the growth inhibition was 9.25%.
As for `Cc1c(-c2ccccc2)c2ccccc2c2ccccc12`, the growth inhibition is -14.4%.
For `COc1cccc(CCN(CCOC(N)=O)CCOC(N)=O)c1OC`, the growth inhibition is -2.65%.
For `COc1cc(C)c2cccc(C)c2n1`, the growth inhibition is 8.7%.
